Assay results taken from PubChem BioAssay (NCATS).
Inconclusive results are not listed. Calls of active or inactive are those of the source. The call rests on the fitted dose curve; in most records, active means well fitted cell-killing curve with a large enough effect; inconclusive means small, poorly fitted or top-dose-only effect, or effect the other way; inactive means flat fitted curve, though single readings scatter.

test: MultiTox-Fluor Cytotoxicity Assay - LYMP1-002 - Live Cells (AID 955); conditions: LYMP1-002 lymphoblastoid live-cell protease fluorescence viability; series mostly up to 46.1 µM
From the text: NIH Chemical Genomics Center [NCGC]
NIH Molecular Libraries Screening Centers Network [MLSCN]
National Institutes of Environmental Health Sciences [NIEHS]
National Toxicology Program [NTP]
We have developed a 1536-well cell-based assay for quantitative high throughput screening (qHTS) against a number of cell lines to determine in vitro cytotoxicity of small molecules. This particular assay uses a human lymphoblastoid cell line (LYMP1-002) purchased from Coriell Institute.
NCGC Assay Protocol Summary:
The MultiTox-Fluor Cytotoxicity Assay (Promega) is a homogeneous method to simultaneously measure the relative number of live and dead cells in culture by detecting changes in cell membrane integrity. There are two fluorogenic peptide substrates in the assay reagent. Viable cells are determined when the cell-permeant substrate (GF-AFC) enters the cell and is cleaved by protease from live cells resulting in liberated fluorophore. This live-cell protease activity restricted to viable cells is proportional to cell number. The dead cells are determined by using fluorogenic cell-impermeant peptide substrate (bis-AAF-R110) which cleaved by dead cell proteases leaking from damaged cell membrane.
Using the MultiTox-Fluor Cytotoxicity Assay, the relative number of live cells was measured in the lymphoblastoid cell line with complete culture medium following compound treatment for 16 hours. The assay was performed in opaque black Kalypsys 1536-well plates. In the screen, tetraoctylammonium bromide was used as positive control. Library compounds were measured for their ability to cause acute toxicity in the cell line, as reflected by a decrease in live cell protease activity, in a concentration-dependent manner. […] AC50 values were determined from concentration-response data modeled with the standard Hill equation.
qHTS protocol for MultiTox-Fluor Cytotoxicity assay
[Step] [Parameter] [Value] [Description]
1. Reagent; 5 uL; 2500 lymphoblastoid cells/well
2. Time; 5 hr; 37 C incubation
4. Controls; 23 nL; Tetraoctylammonium bromide 6.4pM to 92 uM
5. Time; 16 hr; 37 C incubation
6. Reagent; 5 uL; MuliTox-Fluor Assay reagent
7. Time; 60 min; Room Temperature
8. Detection; live-cell fluorescence (Ex/Em=405/510); EnVision plate reader
Keywords: cell viability, cytotoxicity, lymphoblastoid cell line, fluorescence, NTPHTS, NTPHTS_NCGC, NIEHS, EPA, DSSTox, MLSMR, MLSCN, NIH Roadmap, qHTS, NCGC

Q: Which outcome does the source give for `O=[N+]([O-])c1ccc2c3c(cccc13)CC2` here?
A: Its outcome is “inactive”.

Q: With `CCOC(=O)CBr` as the compound, how does the outcome read?
A: Its outcome is “inactive”.

Q: With `Oc1cc(Cl)c(Cl)c(Cl)c1Cl` as the compound, how does the outcome read?
A: Its outcome is “inactive”.

Q: For `Nc1ccc(Oc2ccc(N)cc2)cc1`, which outcome is on record?
A: The outcome was “inactive”.

Q: With `CCOP(=O)(OCC)OCC` as the compound, how does the outcome read?
A: Its outcome is “inactive”.

Q: With `Cc1ccc(N)cc1Cl` as the compound, how does the outcome read?
A: The outcome was “inactive”.

Q: With `CCCCOC(=O)c1ccccc1N` as the compound, how does the outcome read?
A: The outcome was “inactive”.

Q: Which outcome does the source give for `ClC(Cl)(Cl)C(Cl)(Cl)Cl` here?
A: Its outcome is “inactive”.

Q: For `O=[N+]([O-])c1cc(Cl)c(Cl)cc1Cl`, which outcome is on record?
A: Its outcome is “inactive”.

Q: With `C=CCOCC1CO1` (stereo not given) as the compound, how does the outcome read?
A: Its outcome is “inactive”.

Q: For `CCCCCCCCCCCOC(=O)c1ccccc1C(=O)OCCCCCCCCCCC`, which outcome is on record?
A: Its outcome is “inactive”.

Q: With `CC(C)(COCC1CO1)COCC1CO1` (stereo not given) as the compound, how does the outcome read?
A: The outcome was “inactive”.

Q: With `CCOS(C)(=O)=O` as the compound, how does the outcome read?
A: Its outcome is “inactive”.

Q: With `Nc1cc(Cl)ccc1Cl` as the compound, how does the outcome read?
A: Its outcome is “inactive”.

Q: With `C(CCOCC1CO1)COCC1CO1` (stereo not given) as the compound, how does the outcome read?
A: Its outcome is “inactive”.

Q: For `O=[N+]([O-])/C=C/c1ccccc1`, which outcome is on record?
A: Its outcome is “inactive”.

Q: For `Oc1cccc(Cl)c1Cl`, which outcome is on record?
A: The outcome was “inactive”.

Q: Which outcome does the source give for `Nc1ccc(-c2ccc(N)cc2)cc1` here?
A: The outcome was “inactive”.

Q: For `CC1CC(=O)O1` (stereo not given), which outcome is on record?
A: Its outcome is “inactive”.

Q: Which outcome does the source give for `O=C(O)C(Br)CBr` (stereo not given) here?
A: Its outcome is “inactive”.

Q: For `ClCc1ccccc1`, which outcome is on record?
A: Its outcome is “inactive”.

Q: For `C=CC#N`, which outcome is on record?
A: The outcome was “inactive”.

Q: With `Nc1c(Cl)cc([N+](=O)[O-])cc1Cl` as the compound, how does the outcome read?
A: Its outcome is “inactive”.

Q: For `CC(C)(C)OOC(=O)c1ccccc1`, which outcome is on record?
A: The outcome was “inactive”.

Q: Which outcome does the source give for `C=CC=O` here?
A: The outcome was “inactive”.

Q: For `CCCCOC(C)=O`, which outcome is on record?
A: The outcome was “inactive”.

Q: Which outcome does the source give for `CN(C)C(=O)Nc1ccc(Cl)cc1` here?
A: The outcome was “inactive”.

Q: Which outcome does the source give for `CC(C)(Cl)[N+](=O)[O-]` here?
A: The outcome was “inactive”.

Q: For `c1ccoc1`, which outcome is on record?
A: Its outcome is “inactive”.

Q: With `c1ccc(N=NNc2ccccc2)cc1` as the compound, how does the outcome read?
A: The outcome was “inactive”.

Q: For `Oc1cccc(Cl)c1`, which outcome is on record?
A: The outcome was “inactive”.

Q: Which outcome does the source give for `Nc1ccc(Cc2ccc(N)c(Cl)c2)cc1Cl` here?
A: Its outcome is “inactive”.

Q: For `CCCCCC[N+](=O)[O-]`, which outcome is on record?
A: Its outcome is “inactive”.

Q: With `C[N+](=O)[O-]` as the compound, how does the outcome read?
A: Its outcome is “inactive”.

Q: Which outcome does the source give for `Clc1cccc(Cl)c1` here?
A: Its outcome is “inactive”.

Q: For `Cc1ccc([N+](=O)[O-])cc1`, which outcome is on record?
A: Its outcome is “inactive”.

Q: With `Nc1cc(Cl)cc(Cl)c1` as the compound, how does the outcome read?
A: Its outcome is “inactive”.

Q: With `C=C(Cl)CSC(=S)N(CC)CC` as the compound, how does the outcome read?
A: The outcome was “inactive”.

Q: For `CCCBr`, which outcome is on record?
A: The outcome was “inactive”.

Q: For `BrCC(Br)(Br)Br`, which outcome is on record?
A: Its outcome is “inactive”.
